ROMK mod: modulates human ROMK potassium channel activity; B-score at 10 µM; AID 1918; 130,000 compounds, 2% hits; Tet-inducible ROMK, thallium flux fluorescence; actives lie on both sides;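 active means signal ratio slope over the read window, or its plate-corrected B-score, at least 3 SD from the plate mean, either direction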;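 further: B-score of the F/F0 ratio slope over 7 to 12 s after thallium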
Target sequence (P48048 whole entry, looked up): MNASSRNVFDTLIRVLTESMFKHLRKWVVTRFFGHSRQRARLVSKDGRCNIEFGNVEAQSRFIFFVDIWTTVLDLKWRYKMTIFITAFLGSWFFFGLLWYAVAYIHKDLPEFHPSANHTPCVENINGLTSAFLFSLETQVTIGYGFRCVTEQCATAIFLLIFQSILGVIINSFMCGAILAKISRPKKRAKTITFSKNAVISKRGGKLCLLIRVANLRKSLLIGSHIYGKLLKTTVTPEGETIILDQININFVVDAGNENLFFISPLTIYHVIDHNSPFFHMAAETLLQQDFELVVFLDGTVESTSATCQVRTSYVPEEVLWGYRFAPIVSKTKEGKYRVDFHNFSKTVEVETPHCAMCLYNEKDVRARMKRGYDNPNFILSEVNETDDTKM
PTEN del growth: growth suppressors of cells with PTEN tumor suppressor deletion; HCT116 PTEN-null viability, CellTiter-Glo, 60 h; hits give low values; viability, % at 10 µM; 140,000 compounds, 1.2% hits;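 active means viability at or below a set limit, 4 SD under the median of all tested compounds, cut at about 3.7% in these data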;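 further: PTEN knockout HCT116 line with beta catenin targeted HCT116 as companion control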
p97 ATPase inh: inhibitors of human p97 ATPase. recombinant p97 ATPase, Kinase-Glo ATP luminescence, 3 h. inhibition, % at 8 µM. 220,000 compounds, 0.42% hits; in the data active means inhibition above about 15%;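 further: 0% = DMSO vehicle and 100% = wells lacking enzyme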
INS promoter inh: TRM-6 insulin promoter activity inhibition. TRM-6 cells (human fetal islet line), insulin promoter-eGFP reporter, imaging; reporter expression induced with tamoxifen. inhibition, % at 2 µM. 130,000 compounds, 0.9% hits. AID 1273;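 active means inhibition above the mean plus 3 SD, with well images judged a real hit on visual review, cut at about 60% in these data, passing the limit was not always enough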
bCat KO growth: beta-catenin-lacking colon tumor cell growth suppression. HCT116 beta-catenin knockout viability, CellTiter-Glo, 60 h; hits give low values. AID 818. 140,000 compounds, 1.5% hits. viability, % at 10 µM;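 active means viability at or under a set limit, the compound median less 4 SD, cut at about 6% in these data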;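 further: 0% = Hyamine 1622 control at 20 µM and 100% = untreated cell control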
L major viab: Leishmania major promastigote growth inhibition; Leishmania major promastigotes, resazurin fluorescence viability; inhibition, % at 10 µM; 200,000 compounds, 9% hits; in the data active means inhibition above about 50%;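 further: promastigotes grown with compound for 44 hours at 28 °C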
* = called active by the depositor; x = not tested or not shown. A selection: hits, their analogues and other compounds. The true share with any hit is near 10%.

SMILES	ROMK mod	PTEN del growth	p97 ATPase inh	INS promoter inh	bCat KO growth	L major viab
COc1ccc(OC)c(S(=O)(=O)Nc2ccccc2C(F)(F)F)c1	x	101	3	-10	101	3
Cc1ccc(S(=O)(=O)N2CCCCC2)cc1NC(=O)C1CC(=O)N(Cc2ccccc2)C1 (stereo unspecified)	-0.54	85	0	-3	87	53*
O=C(Cc1ccc([N+](=O)[O-])cc1)N/N=C/c1ccc([N+](=O)[O-])o1	-0.075	x	3	-79	x	100*
O=C(c1ccccc1)c1ccc(OCCCN2CCCCC2)cc1	x	92	7	-364	97	99*
Cc1ccsc1/C=N\NC(=O)CCc1c(C)n[nH]c1C	0.55	x	-5	x	x	2
CCN(CC)CC(=O)Nc1ccc([N+](=O)[O-])cc1	0.14	x	3	x	x	2
O=C(/C=C/c1ccc([N+](=O)[O-])s1)N1CCCC1	-0.77	x	8	x	x	88*
COc1ccc(-c2nc3c4ccccc4[nH]c(=O)n3n2)cc1	0.51	82	-3	-6	92	37
CC1CN(Cc2ccccc2)C(C)CC1O (stereo unspecified)	0.47	x	5	x	x	-1
COc1ccc(-c2nnc(CSc3nc4ccccc4c(=O)n3CC3CCCO3)o2)cc1OC (stereo unspecified)	x	x	-5	x	x	x
C=C(C)CSc1nnc([C@@H](NC(=O)OC(C)(C)C)C(C)CC)o1 (stereo partly specified)	x	82	6	28	87	20
Oc1ccccc1Nc1nc(NCC2CCCO2)c2ccccc2n1 (stereo unspecified)	-0.12	47	1	15	47	82*
Cc1noc(C)c1S(=O)(=O)N1CCN(C(c2ccccc2)c2ccc(Cl)cc2)CC1 (stereo unspecified)	x	71	3	x	49	71*
COc1cc(/C=C/C(=O)c2ccc(NS(=O)(=O)c3ccc(C)cc3)cc2)cc(OC)c1O	x	6	10	x	7	82*
CC1CCN(C(=S)Nc2ccc(SC(F)F)cc2)CC1	x	91	0	24	90	72*
Cc1ccccc1C(=O)N/N=C/c1ccsc1C	1.6	102	2	0	97	7
CCOC(=O)C1(CC2CCCCO2)CCN(C(=O)NCc2ccccc2)CC1 (stereo unspecified)	x	x	1	x	x	0
Cc1ccc(N=C2S/C(=C\c3cn(CC(=O)O)c4ccccc34)C(=O)N2C)cc1	0.23	93	3	x	98	-5
CCOC(=O)c1cc2c(ccn2C)n1CC(=O)N(Cc1ccccc1)c1ccccc1	-1.8	74	-1	-30	79	98*
Cc1cccc2cc(C(c3nnnn3Cc3ccccc3)N3CCN(c4ccccc4)CC3)c(=O)[nH]c12 (stereo unspecified)	-0.75	90	0	14	89	51*
COc1cccc(/C=N/NC(=O)c2c(-c3ccccc3)noc2C)c1O	x	7	1	25	5.8*	95*
CC(=O)c1c(C)[nH]c(C(=O)COC(=O)c2cc(S(=O)(=O)N(C)c3ccccc3)ccc2Cl)c1C	-0.39	90	2	22	92	8
Cc1ccc(NC(=O)Cc2cc(C(=O)O)c3ccccc3n2)c(C)c1	1.1	x	2	x	x	29
COc1ccc(-c2nnc(NC(=O)C3CC3)o2)cc1	-0.096	x	-5	27	x	9
Cc1cc(C)c2c(N)c(C(=O)C(C)(C)C)sc2n1	-0.85	x	2	x	x	97*
SMILES	ROMK mod	PTEN del growth	p97 ATPase inh	INS promoter inh	bCat KO growth	L major viab
COc1cc(/C=C2/C(=N)N3C=CSC3=NC2=O)ccc1OCCCOc1cc(C)ccc1C	x	74	0	34	87	2
O=C(NCCCN1CCOCC1)c1sc2cc(F)ccc2c1Cl	0.19	x	-4	27	x	93*
S=C(NCc1ccc(Cl)cc1Cl)NC1CCCCC1	-0.32	81	3	-50	81	3
O=C(N/N=C/c1ccc(-c2ccccc2[N+](=O)[O-])o1)c1cccnc1	x	78	3	19	84	95*
O=C(Nc1ccccc1C(=O)N/N=C/c1ccc(F)cc1)c1ccccc1Br	x	113	0	x	97	14
Cc1nc(SCC(=O)c2cc3ccccc3oc2=O)c(C#N)c(-c2ccccc2)c1C(=O)Nc1ccccc1	-0.13	1.7*	0	-7	1.4*	-5
Cc1cccn2c(CNCC3(c4ccccc4)CCCC3)c(C(=O)N3CCOCC3)nc12	-2.2	x	-1	-33	x	14
Cc1cc2oc(=O)cc(Cn3nnc(-c4ccc(Cl)cc4)n3)c2cc1C(C)C	x	55	4	x	67	14
COc1ccc(C(=O)OCCCN(C)C)cc1OC	1.3	96	6	41	87	58*
COc1ccc(Cl)cc1N(CC(=O)NC(C)(C)C)S(=O)(=O)c1ccc(C)c([N+](=O)[O-])c1	-1.8	74	-4	-45	79	96*
COc1ccc(S(=O)(=O)N(CC(C)C)CC(C)C)c2cccnc12	x	93	-14	x	85	72*
OC(CNCc1ccc(-c2ccccc2)cc1)c1ccccc1 (stereo unspecified)	-1.6	x	-3	x	x	99*
S=C(Nc1cccc(Cl)c1)Nc1cccc2cnccc12	x	65	27*	x	80	9
COc1c(F)c(F)c(C(=O)Nc2c(C)cc(Br)cc2C)c(F)c1F	x	x	1	x	x	-2
COc1cccc(-c2nnc(NC(=O)C3CCCCC3)o2)c1	x	79	4	x	77	66*
c1ccc2c(c1)Cn1c-2nc2ccccc21	x	82	-12	95*	96	3
CCOC(=O)c1c(NC(=O)/C=C/C(=O)O)sc(C)c1-c1ccc(Cl)cc1	0.61	x	-5	x	x	7
Cc1ccc(NC(=O)[C@@H]2CCCN2S(=O)(=O)c2ccccc2C(F)(F)F)cc1S(=O)(=O)N1CCOCC1	-0.46	87	2	-12	87	98*
CC(C)N1C/C(=C/c2ccsc2)C(=O)/C(=C/c2ccsc2)C1	x	1.5*	-2	x	2.6*	100*
O=C(O)C(Cc1ccc(O)cc1)N1C(=O)C2CCCCC2C1=O (stereo unspecified)	0.46	x	-8	x	x	x
CCCC(c1nnnn1CC(=O)OCC)N(Cc1cc2c(C)cc(C)cc2[nH]c1=O)C1CCCC1 (stereo unspecified)	-1.6	86	2	x	93	55*
c1ccc(C(c2ccccc2)c2noc(CN3CCN(C4CCCC4)CC3)n2)cc1	-0.49	x	-6	x	x	84*
C/C(=N\NC(=O)c1cc(-c2cccs2)nc2ccccc12)c1ccccn1	0.77	x	-2	x	x	100*
Cc1onc(-c2ccccc2Cl)c1C(=O)Nc1ccc(CN2CCCC2)cc1	-0.14	91	0	14	98	99*
Cc1ccc2c(c1)N(CC(=O)N1CCCCC1c1cccnc1)C(=O)CO2 (stereo unspecified)	x	96	2	-29	90	77*
Cc1noc(C)c1COC(=O)c1ccccc1NC(=O)c1ccco1	-0.62	x	3	x	x	-5
COc1cccc(/C=N/N2CCN(C)CC2)c1	0.76	108	1	73*	95	-6
c1ccc2c(c1)Nc1cc3ccccc3cc1S2	x	x	-3	x	x	x
C#CC(=O)N(c1ccc(OC)cc1OC)C(C(=O)NC1CCCC1)c1cccs1 (stereo unspecified)	-0.73	x	13	-388	x	94*
O=C1CCCc2oc3c(c21)CCCC3	-1.3	x	0	x	x	-3
